Bioassay records: PubChem BioAssay, Broad Institute
Hits are enriched below; roughly 2.3% of the tested compounds scored in any of these assays.
Pf Dd2 growth – inhibitors of Plasmodium falciparum Dd2 growth; activity change, % at 10 µM; 2.3% of 94,000 active; P. falciparum Dd2 growth, SYBR Green, 72 h; active compounds read low; in the data active means activity change below about -80%
C diff HTS – blocks growth of Clostridium difficile; Clostridium difficile clinical isolate growth, OD600, 24 h; active compounds read low; growth activity, negative = inhibition, % at 16 µg/mL (by protocol); 0.25% of 86,000 active; AID 1259249;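 active means mean growth activity at or below -80% and every replicate also at or below -80%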
Each line names hits and unclear results; the compound was inactive in the other large screens.

C[C@@H]1CN([C@@H](C)CO)C(=O)c2cccc(NC(=O)c3nc4ccccc4s3)c2O[C@H]1CN(C)Cc1ccc(C(=O)Nc2ccccc2N)cc1	Pf Dd2 growth -91.3 (no result: C diff HTS)
COc1ccc2c3c([nH]c2c1)[C@@H](CO)NCC31CCN(C(=O)C2CCOCC2)CC1	Pf Dd2 growth -82.1
C[C@@H]1CN([C@H](C)CO)C(=O)c2cccc(NC(=O)CCCCCC(=O)Nc3ccccc3N)c2O[C@H]1CN(C)Cc1ccc(C(F)(F)F)cc1	Pf Dd2 growth -91.7
C[C@H]1CN([C@@H](C)CO)C(=O)c2cccc(NC(=O)c3ccc(-c4nccs4)cc3)c2O[C@@H]1CN(C)Cc1ccc2c(c1)OCO2	none
COc1cccc(C#Cc2ccc3c(c2)O[C@H](CN(C)S(=O)(=O)c2ccccc2F)[C@@H](C)CN([C@@H](C)CO)S3(=O)=O)c1	none
C[C@@H]1CN([C@@H](C)CO)C(=O)c2cc(C#CCC3CCCC3)cnc2O[C@@H]1CN(C)C(=O)CN(C)C	none
Cc1noc(C)c1NC(=O)Nc1ccc2c(c1)CC(=O)N([C@@H](C)CO)C[C@H](C)[C@H](CN(C)S(=O)(=O)c1ccc(Cl)cc1)O2	none
COc1ccc(S(=O)(=O)N(C)C[C@@H]2Oc3ccc(NS(=O)(=O)c4ccc(C)cc4)cc3CC(=O)N([C@H](C)CO)C[C@@H]2C)cc1	none
CCS(=O)(=O)N1CCC2(CC1)CN(S(=O)(=O)c1ccccc1)[C@@H](CO)c1c2c2ccc(OC)cc2n1C	Pf Dd2 growth -84
CCS(=O)(=O)N1[C@H](CO)[C@@H](c2ccccc2)C12CN(C(=O)C1CC1)C2	none
C[C@@H]1CCCCO[C@H](CN(C)S(=O)(=O)c2cccs2)[C@@H](C)CN([C@H](C)CO)C(=O)c2cc(NC(=O)NC3CCCCC3)ccc2O1	none
COc1ccc(CN(C)C[C@H]2OCCCC[C@@H](C)Oc3ccc(NC(=O)Nc4cccc5ccccc45)cc3C(=O)N([C@@H](C)CO)C[C@H]2C)cc1	Pf Dd2 growth -89.2
COc1ccc2c3c([nH]c2c1)[C@H](CO)N(C(=O)Nc1ccc(F)cc1)CC31CN(Cc2cc(F)ccc2F)C1	none
C[C@H](CO)N1C[C@H](C)[C@@H](CN(C)Cc2ccc3c(c2)OCO3)Oc2c(NC(=O)Nc3ccc(C(F)(F)F)cc3)cccc2C1=O	none (no result: C diff HTS)
O=C(Nc1ccccc1)N1CCCCN2[C@H](C1)[C@H](c1ccc(C#Cc3ccccc3)cc1)[C@@H]2CO	none
Cc1noc(C)c1S(=O)(=O)N(C)C[C@H]1OCCCC[C@@H](C)Oc2ccc(NS(=O)(=O)c3ccc(F)cc3)cc2C(=O)N([C@@H](C)CO)C[C@H]1C	none
COc1ccc(NC(=O)Nc2ccc3c(c2)CC(=O)N([C@@H](C)CO)C[C@H](C)[C@H](CN(C)CC2CC2)O3)cc1	none
C[C@@H]1CCCCO[C@H](CN(C)C(=O)Nc2cccc3ccccc23)[C@H](C)CN([C@@H](C)CO)C(=O)c2cc(NC(=O)Nc3ccc4c(c3)OCO4)ccc2O1	Pf Dd2 growth -82.8
C[C@@H]1CN([C@H](C)CO)C(=O)c2cc(NC(=O)Nc3cccc4ccccc34)ccc2O[C@H]1CN(C)C(=O)Nc1ccc(C(F)(F)F)cc1	none
Cc1noc(C)c1S(=O)(=O)Nc1ccc2c(c1)C(=O)N([C@H](C)CO)C[C@H](C)[C@H](CN(C)Cc1ccc(C(=O)Nc3ccccc3N)cc1)O2	none
C[C@@H]1CN([C@H](C)CO)C(=O)c2cccc(NC(=O)CCCCCC(=O)Nc3ccccc3N)c2O[C@@H]1CN(C)Cc1ccccc1	none
Cc1ccc(S(=O)(=O)N(C)C[C@@H]2Oc3ccc(NC(=O)Nc4ccc(F)cc4)cc3CC(=O)N([C@@H](C)CO)C[C@@H]2C)cc1	none (no result: C diff HTS)
Cc1ccc(S(=O)(=O)N(C)C[C@H]2OCCCC[C@H](C)Oc3ccc(NC(=O)C4CCCCC4)cc3C(=O)N([C@@H](C)CO)C[C@@H]2C)cc1	Pf Dd2 growth -82 (no result: C diff HTS)
COc1ccc2c3c([nH]c2c1)[C@H](CO)N(C(=O)Nc1ccc(F)cc1)CC31CN(Cc2cc(-c3ccccc3)on2)C1	none
C[C@H](CO)N1C[C@H](C)[C@@H](CN(C)Cc2ccc(-c3ccccc3)cc2)Oc2c(NC(=O)c3ccc(-c4nccs4)cc3)cccc2C1=O	Pf Dd2 growth -86
C[C@@H]1CCCCO[C@@H](CN(C)C(=O)C2CCCCC2)[C@H](C)CN([C@@H](C)CO)C(=O)c2cc(NC(=O)c3ccccc3)ccc2O1	none
COc1ccc(NC(=O)N(C)C[C@@H]2Oc3ncc(-c4ccc(C#N)cc4)cc3C(=O)N([C@H](C)CO)C[C@H]2C)cc1	none
O=C(c1ccncc1)N1CC2(C1)[C@@H](c1ccccc1)[C@@H](CO)N2C(=O)c1ccncc1	none
COc1ccc2c3c(n(C)c2c1)[C@@H](CO)N(C(=O)Nc1ccc(F)cc1)CC31CN(C(=O)Nc2c(C)noc2C)C1	none
COc1ccc(NC(=O)N(C)C[C@H]2Oc3ccc(NS(=O)(=O)c4ccc(F)cc4)cc3CC(=O)N([C@@H](C)CO)C[C@H]2C)cc1	none
O=C(C[C@@H]1CC[C@H]2[C@@H](COC[C@@H](O)CN2C(=O)Nc2ccc(C(F)(F)F)cc2)O1)NCCc1ccncc1	none
O=C(O)C[C@H]1CC[C@@H](NC(=O)CCN2CCCCC2)[C@@H](CO)O1	none
CNC[C@@H]1OCCCC[C@@H](C)Oc2ccc(N(C)C)cc2C(=O)N([C@H](C)CO)C[C@@H]1C	none
COc1ccc2c3c([nH]c2c1)[C@H](CO)N(C(=O)Nc1ccc(F)cc1)CC31CCN(S(=O)(=O)c2ccc(C)cc2)CC1	Pf Dd2 growth -82
CO[C@@H](CCO)[C@@H](O)c1ccc(O)c(F)c1	none (no result: Pf Dd2 growth)
Cc1noc(C)c1S(=O)(=O)Nc1ccc2c(c1)C(=O)N([C@@H](C)CO)C[C@H](C)[C@@H](CN(C)Cc1ccc(C(=O)Nc3ccccc3N)cc1)OCCCC[C@@H](C)O2	Pf Dd2 growth -85
Cc1ccc(S(=O)(=O)Nc2ccc3c(c2)C(=O)N([C@H](C)CO)C[C@@H](C)[C@H](CN(C)C(=O)Nc2ccc(F)cc2)O3)cc1	none
C[C@H]1CCCCO[C@H](CN(C)S(=O)(=O)c2cccs2)[C@@H](C)CN([C@@H](C)CO)C(=O)c2cc(NS(=O)(=O)c3ccccc3)ccc2O1	none
c1ccc(CN2C[C@@H]3N[C@H](C2)C3c2ccc(-c3ccncc3)cc2)cc1 (some centres not stated)	Pf Dd2 growth -84
O=C(c1ccc(F)cc1)N1CC(=O)N2[C@H](C1)[C@H](c1ccc(C#Cc3ccc(F)cc3)cc1)[C@@H]2CO	none
C[C@@H]1CCCCO[C@@H](CN(C)C(=O)Nc2ccc3c(c2)OCO3)[C@@H](C)CN([C@@H](C)CO)C(=O)c2cc(NC(=O)Nc3cccc4ccccc34)ccc2O1	Pf Dd2 growth -91.2
C[C@@H]1CN([C@H](C)CO)C(=O)Cc2cc(NC(=O)CCCCCC(=O)Nc3ccccc3N)ccc2O[C@H]1CN(C)S(C)(=O)=O	none
C[C@@H]1CN([C@H](C)CO)C(=O)c2cccc(NC(=O)c3nc4ccccc4s3)c2O[C@@H]1CN(C)Cc1ccc(C(=O)Nc2ccccc2N)cc1	Pf Dd2 growth -88.5 (no result: C diff HTS)
COc1ccc(NC(=O)Nc2ccc3c(c2)CC(=O)N([C@@H](C)CO)C[C@@H](C)[C@H](CN(C)CC2CCCCC2)O3)cc1	Pf Dd2 growth -90
COc1ccc2c3c([nH]c2c1)[C@@H](CO)N(C(=O)Nc1ccc(F)cc1)CC31CN(Cc2cc(F)ccc2F)C1	Pf Dd2 growth -87
C[C@H]1CN([C@@H](C)CO)C(=O)c2cc(NC(=O)CCCCCC(=O)Nc3ccccc3N)ccc2O[C@H]1CN(C)Cc1ccc(Cl)c(Cl)c1	none (no result: C diff HTS)
C[C@@H]1CN([C@H](C)CO)C(=O)c2cccc(NC(=O)c3ccc(-c4nccs4)cc3)c2O[C@H]1CN(C)Cc1ccc(-c2ccccc2)cc1	Pf Dd2 growth -82
CN1c2ccc(C#Cc3cccnc3)cc2[C@H]2[C@H](CCN2C(=O)C2CCCC2)[C@H]1CO	Pf Dd2 growth -88.8
Cc1ccc(-c2ccc3c(c2)O[C@H](CN(C)C(=O)C2CCCCC2)[C@@H](C)CN([C@@H](C)CO)S3(=O)=O)cc1	none (no result: C diff HTS)
